High-throughput results (PubChem)
The list is not random: actives were taken first. Their share in the collection is about 3%.
MITF TRPM1 HTS = activators of MITF-driven TRPM1 promoter activity in SK-MEL-5 cells. SK-MEL-5 TRPM1-promoter luciferase, 24 h; % of positive control, neutral wells = 0. activation, % at 12.5 µM. 0.75% of 300,000 active;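 active means mean activation of at least 80% with every replicate also reaching 80%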;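 further: 0% = neutral control wells and 100% = parthenolide positive control wells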
TROY NFkB inh = blocks TROY-dependent signaling in reporter cells. Q293 LMP1-TROYcd NF-kB luciferase reporter, 4 h. inhibition, % at 10 µM. 0.98% of 360,000 active. AID 1347056;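 active means compounds whose plate-normalised and pattern-corrected inhibition of the luciferase reporter signal at the single screening dose is 50% or more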
LMP1 NFkB inh = reduces LMP1-driven NF-kappaB luciferase signal; inhibition, % at 12.5 µM; 0.69% of 350,000 active; LMP1-induced NF-kappaB luciferase reporter cells, luminescence; in the data active means inhibition above about 41%;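 further: 0% = neutral control wells and 100% = reference inhibitor control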
TWEAK Fn14 block = blocks TWEAK-Fn14 interaction in a reporter cell assay | TWEAK-stimulated Fn14 reporter cells, luciferase luminescence, 8 h | 2% of 360,000 active | AID 1159606 | inhibition, % at 10 µM; in the data active means inhibition above about 50%
TRPM1 prom inh = inhibitors of MITF-driven TRPM1 promoter in melanoma cells; SK-MEL-5 TRPM1 promoter luciferase, 24 h; inhibition, % at 12.5 µM; 0.83% of 330,000 active; AID 488899;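 active means mean inhibition across replicates of 60% or more, whatever share of single replicates reaches that level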
LGR2 inh = inhibitors of bursicon-induced Drosophila LGR2 receptor cAMP signaling; inhibition, % at 9.99 µM; AID 720647; 0.35% of 380,000 active; HEK293 LGR2, CRE-luciferase, bursicon-stimulated, 4 h;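 active means drop in luminescence signal, shown as inhibition above about 50% in the replicate tests, limit read from the data, passing the limit was not always enough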;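 further: agonist challenge used bursicon conditioned medium at about half maximal strength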
An asterisk follows results filed as active; ? = inconclusive; · = not tested or not shown.

SMILES | MITF TRPM1 HTS | TROY NFkB inh | LMP1 NFkB inh | TWEAK Fn14 block | TRPM1 prom inh | LGR2 inh
COc1ccc2cc(CNCCOCCOCCNCc3ccc4cc(OC)ccc4c3)ccc2c1 | -91 | 58* | -54 | -68 | 91* | 103*
CCCNC(=O)N1[C@H](CO)[C@H]2c3ccccc3N(C)C[C@H]21 | · | · | · | · | · | -1
O=C(NCc1ccco1)c1cnn2c(C(F)F)cc(-c3ccccc3)nc12 | -23 | 22 | -8 | -41 | 22 | ·
COc1ccc(/C=C2/CSC/C(=C/c3ccc(OC)c(OC)c3)C2=O)cc1OC | · | 15 | 90* | 92* | 99* | 26
COCCn1c(C)cc(C2=NNC(=Nc3ccccc3F)SC2)c1C | · | 89* | 64* | 105* | 67* | ·
Cc1ccc(NC(=S)NC(=O)C2CCCC2)cc1C | 114* | -51 | ? | 9 | -108 | -65
O=C(C#Cc1ccccc1)c1ccccc1 | · | 37 | -3 | 76* | · | 33
O=C(c1cc(-c2ccco2)on1)N1CCOCC1 | 71 | -48 | 4 | 8 | -70 | ·
CC(C)c1ccc2oc(-c3ccc(N)cc3)nc2c1 | -5 | 38 | 16 | 81* | 3 | ·
O=C(c1n[nH]c(=O)c2ccccc12)N1CCOCC1 | -5 | · | -3 | 57* | 4 | ·
CCN1CCN(c2nc(S(=O)(=O)c3ccc(C)cc3)c(Cl)s2)CC1 | 1 | 51* | -7 | 0 | 1 | -5
CCCn1c(=S)[nH]c2cc(C(=O)N3CCCC(C(=O)OCC)C3)ccc2c1=O (centres undefined) | -16 | 16 | -18 | 55* | 17 | ·
C(=NN1CCCCCC1)c1ccccc1 | 21 | -8 | -4 | -10 | -19 | ·
CO[C@H]1CN(C)C(=O)c2ccc(NC(=O)C3CCCC3)cc2OC[C@@H](C)N(CC2CC2)C[C@H]1C | · | · | · | · | · | 1
C[C@@H]1CCCCO[C@@H](CN(C)S(C)(=O)=O)[C@H](C)CN([C@@H](C)CO)C(=O)c2cc(NS(=O)(=O)c3ccc(Cl)cc3)ccc2O1 | · | · | · | · | · | -5
O=C(Nc1ccc2c(c1)[C@@H]1C[C@H](CC(=O)N3CCOCC3)O[C@H](CO)[C@@H]1O2)c1ccc2c(c1)OCO2 | · | · | · | · | · | -2
CC(=O)c1c(C)[nH]c(C(=O)OCC(=O)Nc2cc(Cl)ccc2[N+](=O)[O-])c1C | -24 | 70* | 21 | 88* | 27 | 29
COc1ccc(N2C(=O)c3ccccc3NC23CCCCC3)cc1 | 99* | -8 | -10 | 17 | -96 | -16
O=C(Cn1cnc2c(nnn2-c2ccccc2)c1=O)NCc1ccco1 | -7 | -2 | 87* | 24 | 8 | 3
FC(F)Sc1ccc(NC(=S)N2CCN(c3ccccn3)CC2)cc1 | -5 | 12 | 9 | 56* | 4 | 16
COc1cccc(-c2cc(C(=O)NCc3cccs3)no2)c1 | 134* | -53 | -13 | -16 | -124 | -50
Cc1cccc(-c2nnc(-c3ccc4ccccc4c3)o2)c1 | 48 | 23 | 8 | 55* | -46 | 52*
C[C@@H]1CN([C@H](C)CO)C(=O)c2cc(NS(=O)(=O)c3cccs3)ccc2O[C@@H]1CN(C)S(=O)(=O)c1ccc(Cl)cc1 | · | · | · | · | · | 26
Cc1ccc(C)c(S(=O)(=O)N(C(=O)c2ccncc2)c2ccc(OC(=O)c3ccncc3)cc2)c1 | 3 | 68* | 20 | 84* | -2 | 96*
Cc1ccc2nc3ccc(N4CCCC4)nn3c(=O)c2c1 | 94* | -45 | -18 | 9 | -94 | -57
COc1cc(C=C2CN(C)C(=O)C2=O)ccc1O | · | -3 | -8 | 2 | · | 4
CC[C@H]1OC(=O)[C@H](C)[C@@H](O[C@H]2C[C@@](C)(OC)[C@@H](O)[C@H](C)O2)[C@H](C)[C@@H](O[C@@H]2O[C@H](C)C[C@H](N(C)C)[C@H]2O)[C@](C)(OC)C[C@@H](C)C(=O)[C@H](C)[C@@H](O)[C@]1(C)O | -3 | 1 | 0 | 0 | 5 | 9
O=C(NCc1cccnc1)c1ccc(-c2ccc(Cl)cc2)o1 | 15 | -12 | -6 | -12 | -13 | -2
